# Reference: a collection of fitness landscapes (doi:10.1126/science.1257360)
# Whole data set: some 140,000 sequences, median “enrichment ratio after two sorts for PhoP signalling” near 0, cut for the highest 2% near 11. Only a selection was taken, and the highest values are over-represented in it overall.
# B1: PhoQ; a variant is named by its letters at X, in order, P23837 (parent)
# chain: MKKLLRLFFPLSLRVRFLLATAAVVLVLSLAYGMVALIGYSVSFDKTTFRLLRGESNLFYTLAKWENNKLHVELPENIDKQSPTMTLIYDENGQLLWAQRDVPWLMKMIQPDWLKSNGFHEIEADVNDTSLLLSGDHSIQQQLQEVREDDDDAEMTHSVAVNVYPATSRMPKLTIVVVDTIPVELKSSYMVWSWFIYVLSANLLLVIPLLWVAAWWSLRPIEALAKEVRELEEHNRELLNPATTRELTSLVRNLNRLLKSERERYDKYRTTLTDLTHSLKTPLXXLQXXLRSLRSEKMSVSDAEPVMLEQISRISQQIGYYLHRASMRGGTLLSRELHPVAPLLDNLTSALNKVYQRKGVNISLDISPEISFVGEQNDFVEVMGNVLDNACKYCLEFVEISARQTDEHLYIVVEDDGPGIPLSKREVIFDRGQRVDTLRPGQGVGLAVAREITEQYEGKIVAGESMLGGARMEVIFGRQHSAPKDE
# Variants of: B1
# Test: enrichment ratio after two sorts for PhoP signalling (ratio (wild type AVST 3.29)); higher = more functional
# Conditions: with PhoP (E. coli)
row,Variant,enrichment ratio
1,TYNL,3.68
2,RPMT,≤ 0.25
3,HVPY,≤ 0.25
4,WMTR,≤ 0.25
5,WIHI,≤ 0.25
6,WFNQ,≤ 0.25
7,HCCF,≤ 0.25
8,TQGD,2.92
9,TQMD,63
10,TQVG,12.2
11,TQED,≤ 0.25
12,KSWG,≤ 0.25
13,NQVC,≤ 0.25
14,TQWG,18.3
15,TGWG,5.4
16,TQVA,3.07
17,TQEG,≤ 0.25
18,TQVC,14.3
19,WQVC,≤ 0.25
20,IQCQ,≤ 0.25
21,ACAH,4.6
22,GLLF,4.76
23,NFMP,≤ 0.25
24,LLRY,≤ 0.25

row,Variant,enrichment ratio
1,VNTC,≤ 0.25
2,IRDH,≤ 0.25
3,EIET,≤ 0.25
4,MPTT,≤ 0.25
5,KEKC,≤ 0.25
6,VMIT,≤ 0.25
7,TQMI,6.9
8,IQVQ,≤ 0.25
9,TQQG,16.8
10,LAQG,≤ 0.25
11,NVSG,≤ 0.25
12,KSQG,≤ 0.25
13,TQMQ,24.2
14,WQVQ,≤ 0.25
15,TQSG,22.2
16,PVSG,≤ 0.25
17,TQVQ,13.8
18,IQMQ,≤ 0.25
19,GHDF,≤ 0.25
20,PFFG,≤ 0.25
21,QSAN,≤ 0.25
22,HQRF,≤ 0.25
23,YLKI,≤ 0.25
24,YYVE,≤ 0.25

row,Variant,enrichment ratio
1,YDMW,≤ 0.25
2,QNMD,≤ 0.25
3,TQMV,7.29
4,TQMA,12.7
5,TQMG,32.5
6,WQAG,≤ 0.25
7,TQQR,≤ 0.25
8,TQAG,28.2
9,KQAG,≤ 0.25
10,SQMA,8.75
11,NQMA,≤ 0.25
12,EPSH,≤ 0.25
13,CFVH,≤ 0.25
14,RDRE,≤ 0.25
15,NQHC,≤ 0.25
16,RVAA,≤ 0.25
17,LDQA,≤ 0.25
18,KQLN,≤ 0.25
19,TQLN,13.2
20,TQEN,≤ 0.25
21,DWTN,≤ 0.25
22,NVTN,≤ 0.25
23,EQLN,≤ 0.25
24,TQWN,10.1

row,Variant,enrichment ratio
1,NQFN,≤ 0.25
2,TQTN,15.4
3,TQFN,14.2
4,FQFN,≤ 0.25
5,TQQN,14.8
6,VGED,≤ 0.25
7,FPIP,≤ 0.25
8,WVYL,≤ 0.25
9,IRTL,≤ 0.25
10,TQCN,24.9
11,NQCN,≤ 0.25
12,EQCN,≤ 0.25
13,YYPA,≤ 0.25
14,DFPF,≤ 0.25
15,GGMA,≤ 0.25
16,NEMA,≤ 0.25
17,TGMA,26.1
18,THMA,6.15
19,WIMA,≤ 0.25
20,YTGA,≤ 0.25
21,RGMA,≤ 0.25
22,TTMA,13.4
23,ITGA,≤ 0.25
24,TTGA,12.6

row,Variant,enrichment ratio
1,NHMA,16.2
2,YTMA,≤ 0.25
3,LFNF,≤ 0.25
4,DMIQ,≤ 0.25
5,LEWL,≤ 0.25
6,ADCH,9.13
7,GPHV,≤ 0.25
8,TGWN,≤ 0.25
9,PMPR,≤ 0.25
10,KQFD,≤ 0.25
11,WFVI,≤ 0.25
12,RFQA,≤ 0.25
13,VHFG,≤ 0.25
14,EVCW,≤ 0.25
15,AHMA,≤ 0.25
16,AIMA,12.1
17,ATMA,1.82
18,EPIW,≤ 0.25
19,NQNT,≤ 0.25
20,STVT,0.835
21,SSLA,7.43
22,SSLS,11.4
23,SSVT,14.6
24,KSVT,≤ 0.25

row,Variant,enrichment ratio
1,SSLK,5.98
2,SSAT,8.03
3,SSLT,12
4,SSNT,≤ 0.25
5,HWNL,≤ 0.25
6,QGSH,9.79
7,TMLT,1.84
8,HPCD,≤ 0.25
9,SSRS,≤ 0.25
10,HMWA,≤ 0.25
11,LPNW,0.366
12,QQHW,≤ 0.25
13,THTR,≤ 0.25
14,HQLH,≤ 0.25
15,AHLH,≤ 0.25
16,CQLH,27.9
17,KKLH,≤ 0.25
18,AKLH,14.6
19,MKLH,≤ 0.25
20,HKLH,≤ 0.25
21,TKLH,11.9
22,TPLH,≤ 0.25
23,AQLH,13.8
24,RQLH,≤ 0.25

row,Variant,enrichment ratio
1,WQLH,≤ 0.25
2,PTHK,≤ 0.25
3,EMCT,≤ 0.25
4,CHLM,≤ 0.25
5,QVLK,≤ 0.25
6,NHYM,≤ 0.25
7,KMAQ,≤ 0.25
8,SMCI,14.3
9,SMGG,1.44
10,SMCY,11.6
11,SMHP,≤ 0.25
12,SMCS,10.4
13,SMCK,9.85
14,KYAQ,≤ 0.25
15,SMAQ,15.5
16,MMCY,≤ 0.25
17,SLCY,2.99
18,SMGQ,11.7
19,GSEH,≤ 0.25
20,IYMF,≤ 0.25
21,IKKL,≤ 0.25
22,TQFP,≤ 0.25
23,KGRD,≤ 0.25
24,LVLT,≤ 0.25

row,Variant,enrichment ratio
1,VGSS,≤ 0.25
2,WDDM,≤ 0.25
3,GMHA,≤ 0.25
4,SMMD,≤ 0.25
5,SMCL,16.6
6,SMMY,2.28
7,SMSA,14.6
8,SMTM,14.9
9,SMPM,≤ 0.25
10,SMME,14.6
11,SMSQ,11.1
12,SMGL,5.54
13,SMSH,9.89
14,SMWM,≤ 0.25
15,SMPL,≤ 0.25
16,LSHR,≤ 0.25
17,KFYP,≤ 0.25
18,KYSQ,≤ 0.25
19,KEDF,≤ 0.25
20,HKIL,≤ 0.25
21,EQYF,≤ 0.25
22,DLKR,≤ 0.25
23,IPGP,≤ 0.25
24,FPRY,≤ 0.25

row,Variant,enrichment ratio
1,GVMQ,5.97
2,SMPI,1.09
3,SMPA,≤ 0.25
4,SMGS,1.09
5,SMCE,11.7
6,SMTA,11.8
7,SLCW,0.501
8,SMPE,0.359
9,SMCA,15.3
10,SMCW,19.6
11,SMWI,≤ 0.25
12,SNCW,10.3
13,SMIE,≤ 0.25
14,AKLD,≤ 0.25
15,VWSC,≤ 0.25
16,SVVD,≤ 0.25
17,RVNR,≤ 0.25
18,SMAV,5.92
19,SMAE,25.2
20,SMSK,2.79
21,SMSR,≤ 0.25
22,KMAE,≤ 0.25
23,SMSI,12.9
24,HLVA,≤ 0.25

row,Variant,enrichment ratio
1,AQPM,≤ 0.25
2,RVFT,≤ 0.25
3,NAGS,≤ 0.25
4,RQQG,≤ 0.25
5,FDCH,≤ 0.25
6,TDCH,11.9
7,LTCH,≤ 0.25
8,FDMH,≤ 0.25
9,LTMH,2.1
10,TDMH,18.2
11,EPTI,≤ 0.25
12,MAHQ,≤ 0.25
13,EKMC,≤ 0.25
14,QIGH,14
15,QEGH,24.6
16,QIYH,≤ 0.25
17,SNGP,≤ 0.25
18,QITH,≤ 0.25
19,YTGH,≤ 0.25
20,QRGH,≤ 0.25
21,SNTH,7.23
22,SNGH,23.3
23,SRGH,≤ 0.25
24,STGH,17.1

row,Variant,enrichment ratio
1,QGGH,≤ 0.25
2,YAAS,≤ 0.25
3,QNYF,≤ 0.25
4,GMNL,≤ 0.25
5,SKVD,≤ 0.25
6,LATP,≤ 0.25
7,DRAC,≤ 0.25
8,VPLT,≤ 0.25
9,GGVS,≤ 0.25
10,FTAL,0.293
11,QVGH,15.9
12,QVTH,≤ 0.25
13,QVGP,≤ 0.25
14,LEWI,2.42
15,LRMM,≤ 0.25
16,LEGM,≤ 0.25
17,LEEG,≤ 0.25
18,LEIV,≤ 0.25
19,LEGG,≤ 0.25
20,LEMV,12.9
21,LEMS,8.78
22,LEWV,11.9
23,LEMM,11.3
24,LEMK,≤ 0.25

row,Variant,enrichment ratio
1,LEMG,11.8
2,FPFR,≤ 0.25
3,FVFS,≤ 0.25
4,GEKH,≤ 0.25
5,QGKV,≤ 0.25
6,SSGP,≤ 0.25
7,EPLM,≤ 0.25
8,ALDK,≤ 0.25
9,IQAH,≤ 0.25
10,NQLC,≤ 0.25
11,TQAH,13.3
12,EQNV,≤ 0.25
13,TQNV,14.2
14,WQLC,≤ 0.25
15,TQLC,13.1
16,TQWT,0.56
17,NQAH,≤ 0.25
18,TQAT,12.7
19,IQNV,≤ 0.25
20,TQQT,6.08
21,MGKS,≤ 0.25
22,INSM,0.298
23,IPGV,≤ 0.25
24,PQPN,≤ 0.25

row,Variant,enrichment ratio
1,FQNC,≤ 0.25
2,NNRL,≤ 0.25
3,EKQI,≤ 0.25
4,RWFN,≤ 0.25
5,NWQL,≤ 0.25
6,VDAW,≤ 0.25
7,RNYN,≤ 0.25
8,FRWR,≤ 0.25
9,WYYY,≤ 0.25
10,TQNS,12.8
11,TQNW,≤ 0.25
12,TQNY,6.18
13,TQAD,11.6
14,TQNI,≤ 0.25
15,TQAA,3.31
16,TQLS,17.6
17,TQNT,15.4
18,LAAD,≤ 0.25
19,TQLQ,5.05
20,TQRA,≤ 0.25
21,TQET,≤ 0.25
